# Laboratory results reported in PubChem BioAssay (NCI).
# About 79,000 compounds went through this panel and 15% of them were active in at least one assay; those are over-represented in the sample as a whole. Values without a mark were called inactive. Calls of active or inactive are those of the source. Rule as the data show it: active = growth inhibition above about 70%; inactive = the rest.
# What was measured:
# [1] = NCI Yeast Anticancer Drug Screen. Data for the rad52 strain (AID 147);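 also: 0% = growth of vehicle-treated control cultures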; conditions: S. cerevisiae rad52 mutant growth inhibition, stronger effect = higher value
# Procedure, shortened: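 Measured: yeast growth inhibition. System: strain with a defined DNA damage repair alteration. Reference: vehicle-treated control cultures.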
# [2] = NCI Yeast Anticancer Drug Screen. Data for the wt1 strain (AID 149);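 also: 0% = growth of vehicle-treated wt1 cultures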; conditions: S. cerevisiae wt1 strain (SPY 50644) growth inhibition, stronger effect = higher value
# Procedure, shortened: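 Yeast wt1 strain exposed to compounds; growth inhibition measured relative to vehicle-treated controls.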
# [3] = NCI Yeast Anticancer Drug Screen. Data for the rad50EPP+ strain (AID 151);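 also: 0% = growth of vehicle-treated control cultures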; conditions: S. cerevisiae rad50 mutant strain, stronger effect = higher value
# Procedure, shortened: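 One strain with a rad50 alteration (rad50EPP+) was compound-treated, its growth then compared to that of vehicle controls.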
# [4] = NCI Yeast Anticancer Drug Screen. Data for the rad50 strain (AID 155);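 also: 0% = growth of vehicle-only cultures of the same strain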; conditions: S. cerevisiae rad50 strain growth inhibition, stronger effect = higher value
# Procedure, shortened: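 Yeast carrying a defined DNA repair defect were exposed to test compounds, and growth was compared with vehicle-treated controls to give percent inhibition.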
# [5] = NCI Yeast Anticancer Drug Screen. Data for the mec2-1 strain (AID 157); conditions: S. cerevisiae mec2-1 strain, stronger effect = higher value
# Procedure, shortened: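 Test agents were screened against the mec2-1 yeast strain, with defined DNA repair or cell cycle alteration. Growth was scored as inhibition against vehicle-only controls.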
# [6] = NCI Yeast Anticancer Drug Screen. Data for the rad14 strain (AID 159);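 also: 0% = growth of vehicle-treated control cultures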; conditions: S. cerevisiae rad14 strain growth inhibition, stronger effect = higher value
# Procedure, shortened: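 Yeast cells carrying a defined DNA-repair defect were exposed to compounds, and growth inhibition was calculated relative to vehicle-treated control cultures.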
# [7] = NCI Yeast Anticancer Drug Screen. Data for the sgs1 mgt1 strain (AID 161);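 also: 0% = growth of cultures given vehicle only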; conditions: S. cerevisiae sgs1 mgt1 strain, stronger effect = higher value
# Procedure, shortened: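 Inhibition of yeast growth, normalised to vehicle-treated controls, is reported for a strain bearing genetic alterations in DNA damage repair.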
# [8] = NCI Yeast Anticancer Drug Screen. Data for the CLN2oe strain (AID 163);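 also: 0% = growth of vehicle-only control cultures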; conditions: S. cerevisiae CLN2oe strain, stronger effect = higher value
# Procedure, shortened: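 Here, growth inhibition in a cell-cycle-altered yeast strain after compound exposure was quantified against vehicle control growth.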
# [9] = NCI Yeast Anticancer Drug Screen. Data for the cln2 rad14 strain (AID 165);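 also: 0% = growth equal to vehicle treated cultures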; conditions: S. cerevisiae cln2 rad14 strain, stronger effect = higher value
# Procedure, shortened: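 Growth of compound-exposed yeast (cln2 rad14 genotype) measured and expressed as inhibition relative to vehicle.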
# [10] = NCI Yeast Anticancer Drug Screen. Data for the bub3 strain (AID 167); conditions: S. cerevisiae bub3 mutant strain, stronger effect = higher value
# Procedure, shortened: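 Compounds were applied to a genetically altered yeast strain carrying a cell-cycle control defect. Growth inhibition was scored against vehicle-treated controls.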
# [11] = NCI Yeast Anticancer Drug Screen. Data for the wt2 strain (AID 169);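 also: 0% = growth of vehicle-treated yeast cultures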; conditions: S. cerevisiae wt2 strain growth inhibition, stronger effect = higher value
# Procedure, shortened: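 Genetically defined yeast strains from a DNA-repair/cell-cycle panel were used. Compound-exposed yeast growth was measured, and the inhibition was calculated relative to vehicle treatment.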
# [12] = NCI Yeast Anticancer Drug Screen. Data for the mlh1 strain (AID 171);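 also: 0% = growth of vehicle-treated control cultures of the same strain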; conditions: S. cerevisiae mlh1 strain growth inhibition, stronger effect = higher value
# Procedure, shortened: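 Here the genetically defined yeast mutant is grown with each compound, and the extent to which its growth falls below that of vehicle-exposed cells is reported.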
# [13] = NCI Yeast Anticancer Drug Screen. Data for the sgs1 strain (AID 173);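 also: 0% = growth of vehicle-only control cultures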; conditions: S. cerevisiae sgs1 mutant, stronger effect = higher value
# Procedure, shortened: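 Relative growth inhibition, referenced to vehicle, was determined in a yeast strain with a defined alteration affecting DNA damage repair or cell cycle control after compound exposure.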
# [14] = NCI Yeast Anticancer Drug Screen. Data for the mlh1 rad18 strain (AID 175); conditions: S. cerevisiae mlh1 rad18 strain growth inhibition, stronger effect = higher value
# Procedure, shortened: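 In this whole-cell yeast screen, a strain with altered DNA damage repair is challenged with compound, and its growth is measured against matched vehicle-treated controls.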
# [15] = NCI Yeast Anticancer Drug Screen. Data for the rad18 strain (AID 177); conditions: S. cerevisiae rad18 mutant growth inhibition, stronger effect = higher value
# Procedure, shortened: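 Screen uses a yeast strain with a defined lesion in DNA damage repair; compound effect is read as loss of growth compared to untreated vehicle cultures.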
# [16] = at 5.0 µM (retest, dose inferred, filed as 0.5)
# [17] = at 50.0 µM (retest, dose inferred, filed as 5.0)
structure (smiles),measurement,setting,value
CC1=C(O)C(=O)C=C2C1=CC=C1[C@@]2(C)CCC2(C)[C@@H]3C[C@@H](C)C(=O)C[C@]3(C)CC[C@]12C (stereo partly specified),growth inhibition,[1]; at 1.2 µM,41%
same,growth inhibition,[1]; at 3.7 µM,58%
same,growth inhibition,[1]; at 11.0 µM,98% (active)
same,growth inhibition,[1]; at 33.0 µM,98% (active)
same,growth inhibition,[1]; at 100.0 µM,96% (active)
same,growth inhibition,[2]; at 1.2 µM,9%
same,growth inhibition,[2]; at 3.7 µM,8%
same,growth inhibition,[2]; at 11.0 µM,96% (active)
same,growth inhibition,[2]; at 33.0 µM,97% (active)
same,growth inhibition,[2]; at 100.0 µM,96% (active)
same,growth inhibition,[3]; at 1.2 µM,9%
same,growth inhibition,[3]; at 3.7 µM,12%
same,growth inhibition,[3]; at 11.0 µM,29%
same,growth inhibition,[3]; at 33.0 µM,32%
same,growth inhibition,[3]; at 100.0 µM,59%
same,growth inhibition,[4]; at 1.2 µM,11%
same,growth inhibition,[4]; at 3.7 µM,28%
same,growth inhibition,[4]; [16],4%
same,growth inhibition,[4]; at 11.0 µM,96% (active)
same,growth inhibition,[4]; at 33.0 µM,97% (active)
same,growth inhibition,[4]; [17],97% (active)
same,growth inhibition,[4]; at 50.0 µM,88.3% (active)
same,growth inhibition,[4]; at 100.0 µM,97% (active)
same,growth inhibition,[5]; at 1.2 µM,5%
same,growth inhibition,[5]; at 3.7 µM,24%
same,growth inhibition,[5]; [16],4%
same,growth inhibition,[5]; at 11.0 µM,97% (active)
same,growth inhibition,[5]; at 33.0 µM,98% (active)
same,growth inhibition,[5]; [17],99% (active)
same,growth inhibition,[5]; at 50.0 µM,90.5% (active)
same,growth inhibition,[5]; at 100.0 µM,96% (active)
same,growth inhibition,[6]; at 1.2 µM,-26%
same,growth inhibition,[6]; at 3.7 µM,-13%
same,growth inhibition,[6]; at 11.0 µM,94% (active)
same,growth inhibition,[6]; at 33.0 µM,97% (active)
same,growth inhibition,[6]; at 100.0 µM,95% (active)
same,growth inhibition,[7]; [16],16%
same,growth inhibition,[7]; [17],96% (active)
same,growth inhibition,[7]; at 50.0 µM,87.3% (active)
same,growth inhibition,[8]; at 1.2 µM,-13%
same,growth inhibition,[8]; at 3.7 µM,10%
same,growth inhibition,[8]; at 11.0 µM,98% (active)
same,growth inhibition,[8]; at 33.0 µM,98% (active)
same,growth inhibition,[8]; at 100.0 µM,95% (active)
same,growth inhibition,[9]; [16],35%
same,growth inhibition,[9]; [17],97% (active)
same,growth inhibition,[9]; at 50.0 µM,86.5% (active)
same,growth inhibition,[10]; at 1.2 µM,-19%
same,growth inhibition,[10]; at 3.7 µM,-6%
same,growth inhibition,[10]; [16],38%
same,growth inhibition,[10]; at 11.0 µM,96% (active)
same,growth inhibition,[10]; at 33.0 µM,97% (active)
same,growth inhibition,[10]; [17],97% (active)
same,growth inhibition,[10]; at 50.0 µM,87.9% (active)
same,growth inhibition,[10]; at 100.0 µM,96% (active)
same,growth inhibition,[11]; at 1.2 µM,0%
same,growth inhibition,[11]; at 3.7 µM,0%
same,growth inhibition,[11]; at 11.0 µM,93% (active)
same,growth inhibition,[11]; at 33.0 µM,97% (active)
same,growth inhibition,[11]; at 100.0 µM,96% (active)
same,growth inhibition,[12]; at 1.2 µM,14%
same,growth inhibition,[12]; at 3.7 µM,31%
same,growth inhibition,[12]; at 11.0 µM,95% (active)
same,growth inhibition,[12]; at 33.0 µM,98% (active)
same,growth inhibition,[12]; at 100.0 µM,96% (active)
same,growth inhibition,[13]; at 1.2 µM,17%
same,growth inhibition,[13]; at 3.7 µM,42%
same,growth inhibition,[13]; at 11.0 µM,96% (active)
same,growth inhibition,[13]; at 33.0 µM,97% (active)
same,growth inhibition,[13]; at 100.0 µM,96% (active)
same,growth inhibition,[14]; [16],41%
same,growth inhibition,[14]; [17],97% (active)
same,growth inhibition,[14]; at 50.0 µM,88.2% (active)
same,growth inhibition,[15]; at 1.2 µM,9%
same,growth inhibition,[15]; at 3.7 µM,28%
same,growth inhibition,[15]; at 11.0 µM,96% (active)
same,growth inhibition,[15]; at 33.0 µM,98% (active)
same,growth inhibition,[15]; at 100.0 µM,97% (active)
CCOC(=O)C1([Se]c2ccccc2)CCCC1=O (stereo unspecified),growth inhibition,[1]; at 1.2 µM,11%
same,growth inhibition,[1]; at 3.7 µM,28%
same,growth inhibition,[1]; at 11.0 µM,40%
same,growth inhibition,[1]; at 33.0 µM,53%
same,growth inhibition,[1]; at 100.0 µM,92% (active)
same,growth inhibition,[2]; at 1.2 µM,16%
same,growth inhibition,[2]; at 3.7 µM,19%
same,growth inhibition,[2]; at 11.0 µM,24%
same,growth inhibition,[2]; at 33.0 µM,50%
same,growth inhibition,[2]; at 100.0 µM,91% (active)
same,growth inhibition,[3]; at 1.2 µM,-7%
same,growth inhibition,[3]; at 3.7 µM,14%
same,growth inhibition,[3]; at 11.0 µM,44%
same,growth inhibition,[3]; at 33.0 µM,87% (active)
same,growth inhibition,[3]; at 100.0 µM,96% (active)
same,growth inhibition,[4]; at 1.2 µM,17%
same,growth inhibition,[4]; at 3.7 µM,15%
same,growth inhibition,[4]; [16],16%
same,growth inhibition,[4]; at 11.0 µM,23%
same,growth inhibition,[4]; at 33.0 µM,44%
same,growth inhibition,[4]; [17],63%
same,growth inhibition,[4]; at 50.0 µM,84.2% (active)
same,growth inhibition,[4]; at 100.0 µM,92% (active)
same,growth inhibition,[5]; at 1.2 µM,1%
same,growth inhibition,[5]; at 3.7 µM,-6%
same,growth inhibition,[5]; [16],-18%
same,growth inhibition,[5]; at 11.0 µM,9%
same,growth inhibition,[5]; at 33.0 µM,30%
same,growth inhibition,[5]; [17],43%
same,growth inhibition,[5]; at 50.0 µM,71.8% (active)
same,growth inhibition,[5]; at 100.0 µM,-11%
same,growth inhibition,[6]; at 1.2 µM,-9%
same,growth inhibition,[6]; at 3.7 µM,1%
same,growth inhibition,[6]; at 11.0 µM,-11%
same,growth inhibition,[6]; at 33.0 µM,25%
same,growth inhibition,[6]; at 100.0 µM,94% (active)
same,growth inhibition,[7]; [16],-3%
same,growth inhibition,[7]; [17],59%
same,growth inhibition,[7]; at 50.0 µM,84.2% (active)
same,growth inhibition,[8]; at 1.2 µM,2%
same,growth inhibition,[8]; at 3.7 µM,6%
same,growth inhibition,[8]; at 11.0 µM,16%
same,growth inhibition,[8]; at 33.0 µM,11%
same,growth inhibition,[8]; at 100.0 µM,68%
same,growth inhibition,[9]; [16],14%
same,growth inhibition,[9]; [17],52%
same,growth inhibition,[9]; at 50.0 µM,73.2% (active)
same,growth inhibition,[10]; at 1.2 µM,-4%
same,growth inhibition,[10]; at 3.7 µM,0%
same,growth inhibition,[10]; [16],10%
same,growth inhibition,[10]; at 11.0 µM,-13%
same,growth inhibition,[10]; at 33.0 µM,13%
same,growth inhibition,[10]; [17],82% (active)
same,growth inhibition,[10]; at 50.0 µM,81.2% (active)
same,growth inhibition,[10]; at 100.0 µM,90% (active)
same,growth inhibition,[11]; at 1.2 µM,2%
same,growth inhibition,[11]; at 3.7 µM,21%
same,growth inhibition,[11]; at 11.0 µM,22%
same,growth inhibition,[11]; at 33.0 µM,49%
same,growth inhibition,[11]; at 100.0 µM,88% (active)
same,growth inhibition,[12]; at 1.2 µM,8%
same,growth inhibition,[12]; at 3.7 µM,6%
same,growth inhibition,[12]; at 11.0 µM,33%
same,growth inhibition,[12]; at 33.0 µM,58%
same,growth inhibition,[12]; at 100.0 µM,83% (active)
same,growth inhibition,[13]; at 1.2 µM,22%
same,growth inhibition,[13]; at 3.7 µM,42%
same,growth inhibition,[13]; at 11.0 µM,56%
same,growth inhibition,[13]; at 33.0 µM,75% (active)
same,growth inhibition,[13]; at 100.0 µM,97% (active)
same,growth inhibition,[14]; [16],34%
same,growth inhibition,[14]; [17],87% (active)
same,growth inhibition,[14]; at 50.0 µM,76.6% (active)
same,growth inhibition,[15]; at 1.2 µM,9%
same,growth inhibition,[15]; at 3.7 µM,21%
same,growth inhibition,[15]; at 11.0 µM,30%
same,growth inhibition,[15]; at 33.0 µM,65%
same,growth inhibition,[15]; at 100.0 µM,91% (active)
